# Test results as given in PubChem BioAssay AID686978 (National Center for Advancing Translational Sciences (NCATS), 2013).
# “And” between values parts separate entries of the source, which are not always exact repeats. Equal entries are not always repeated. Out of some 420,000 compounds screened, about 64,000 (15%) were called active. Roughly 27% stayed inconclusive and do not appear here. Shown is part of a subset that was picked to be rich in actives. A number with no mark means an inactive call. Calls follow the shape of the dose curve; as a rule, active = well fitted inhibition curve with a large enough effect; inconclusive = small, poorly fitted or top-dose-only effect; inactive = flat fitted curve, though single readings scatter.
# Assay: qHTS for Inhibitors of human tyrosyl-DNA phosphodiesterase 1 (TDP1): qHTS in cells in absence of CPT; also: nearly all actives have a fitted effect of over 55% in size
# Settings: DT40 Tdp1-/- hTDP1 cells, no CPT, ATP luminescence, 48 h; series mostly up to 46.2 µM; activity change, negative = growth inhibition: at the top concentration
# From the text: Human tyrosyl-DNA phosphodiesterase 1 (TDP1) is a novel repair gene, and we propose to use it as a new target for anticancer drug development. TDP1 is not an essential protein, but under treatment with topoisomerase I poison (camptothecin: CPT), TDP1 works as a critical factor for cell survival. To directly identify novel TDP1 inhibitors active in a cellular environment, we have knocked-out the Tdp1 gene in chicken DT40 cells (Tdp1-/-) and generated a complemented counterpart cells that contains a stable transfection of the human TDP1 gene (Tdp1-/-;hTDP1 cells). For the primary screen, Tdp1-/-;hTDP1 cells will be exposed to small molecules in the presence or absence of CPT, and their growth kinetics will be evaluated after 48 hours by measuring ATP activity. […] The hit compounds will then be evaluated in the presence or absence of CPT using Tdp1-/- cells. […] In tertiary assays, biochemical gel-based assays will be used to assess whether the hit compounds specifically target TDP1.
# To this end, we have screened this cell line against the MLSMR in two primary screens. In one screen we add CPT and in the other we screen in the absence of CPT; this AID represents the screen where CPT was absent.
# NIH Chemical Genomics Center [NCGC]
# NIH Molecular Libraries Probe Centers Network [MLPCN]
# Assay Submitter (PI): Yves Pommier, NCI
# DT40-hTDP1 cells without 20 nM Camptothecin (add 20 microL of DMSO in 1 L of cell culture medium) were dispensed at 400 cells/5microL/well in tissue culture treated 1536-well white wall/solid bottom assay plates (Greiner Bio-One North America, NC, U.S.A.) using a Multidrop Combi 8 channel dispenser (Thermo Fisher, Waltham, MA, USA). 23 nL compounds and controls were transferred using the pin tool (Kalypsys, San Diego, CA, USA) to the assay plates. The assay plates were then incubated at 37 masculineC for a minimum 48 hr. Three microL of Cell Titer Glo solution was added to the plates and incubated at RT in dark for 30 min. Luminescence was read using ViewLux (Perkin Elmer) with 1 sec exposure slow speed, high gain and 2x binning.
# % is scaled to controls: 0 for no effect and ±100 for the full control effect; potency is read from the fitted curve at half-maximal effect.
Structure (SMILES),Potency,"activity change, negative = growth inhibition"
COc1ccc2[nH]cc(CCNCc3ccc(Br)cc3)c2c1,10.3 µM (active),–
CCOCCc1c(O)[nH]c(=S)[nH]c1=O,–,-9.37%
Cc1ccc(S(=O)(=O)N2CCCc3cc(NS(=O)(=O)c4cc(C)ccc4C)ccc32)cc1,13 µM (active),–
CCOC(=O)c1c(N)n(CCN2CCOCC2)c2nc3ccccc3nc12,inactive,–
O=C(Nc1ccc(Cl)cc1C(=O)c1ccccc1)c1cc(Cl)cc(Cl)c1,–,-8.13%
CCC1(c2ccccc2)C(=O)NC(=O)N(C)C1=O (configuration not stated),–,-2.29%
CCN(CC)c1ccc([N+](=O)[O-])c2cccnc12,–,-6.29%
Cc1ccc2c(c1)C1CN(C)CCC1N2C(=O)Cn1nnc(-c2ccccc2F)n1 (configuration not stated),–,-3.75%
CN1CCC(N(C)Cc2cccnc2)CC1,–,-2.53%
COc1c(O)ccc2c1-c1c3c(cc4c1C(C2)N(C)CC4)OCO3 (configuration not stated),–,-13%
Cc1ccc(-n2c(-c3ccc([N+](=O)[O-])cc3)nc3ccccc3c2=O)cc1,8.2 µM (active),–
Cc1ccc([C@H]2C[C@H](O)[C@@H](n3cc(COC(=O)c4ccccc4)nn3)CN2CC2CCCCC2)cc1,20.6 µM (active),–
O=C(N/N=C/c1c(O)n(C2CC2)c(=S)[nH]c1=O)c1ccccc1Cl,–,12.7%
CC(=O)Nc1cc(-c2cccc(CO)c2)cn2c(-c3cccc(C(F)(F)F)c3)cnc12,18.4 µM (active),–
Cc1cccc(NC(=O)OC2CN3CCC2CC3)c1 (configuration not stated),–,-16%
c1ccc(N2Cc3ccccc3-n3nncc3C2)nc1,–,-28.4%
CC/C(=N\NC(=O)c1ccccc1O)c1c(O)n(Cc2ccccc2)c(=O)[nH]c1=O,–,22.5%
O=C(O)COc1ccccc1/C=C1\C(=O)NC(=O)N(CCC2=CCCCC2)C1=O,–,0.529%
COc1ccc(CNCCc2ccc3c(c2)OCO3)c(OC)c1OC,–,-22.3%
C=CCN(CC=C)C(=O)Nc1ccc(OCC)cc1,–,-15.1%
COc1cc(C2c3cc4c(cc3C(O)C3COC(=O)C23)OCO4)cc(OC)c1OC (configuration not stated),28.2 nM (active) and 73.1 nM (active),–
COC(=O)C[C@H]1CC[C@H]2NC[C@@H](O)COC[C@@H]2O1,–,9.41%
COC(=O)C1=C(c2ccc(OCc3ccccc3)cc2)C[C@@H]2CC[C@H]1N2C(=O)NCc1ccc(Cl)cc1,16.4 µM (active),–
c1cncc(CNCCc2c[nH]c3ccccc23)c1,–,-6.22%

Structure (SMILES),Potency,"activity change, negative = growth inhibition"
CCOP(=O)(OCC)C(Cc1ccccc1)N=C(c1ccccc1)c1ccccc1 (configuration not stated),14.6 µM (active),–
O=C(CN1CCCC1=O)NCCc1ccccc1,–,-11.4%
COc1ccc(-n2nnnc2C(c2cccc3ccccc23)N2CCC(n3c(=O)[nH]c4ccccc43)CC2)cc1 (configuration not stated),16.4 µM (active),–
Cc1nc2nc(C)c(CCC(=O)N3CCC4(CC3)OCCO4)c(C)n2n1,–,-0.828%
Cn1cc(/C=C/c2nc3ccccc3c(=O)n2-c2ccccc2)c2ccccc21,8.2 µM (active),–
C[C@]12CCC3C(CC[C@H]4[C@H](O)[C@H](O)CC[C@]34C)C1CC[C@@H]2O (some centres not stated),–,-15.9%
O=C(O)/C=C/c1ccc2c(c1)OCO2,–,3.92%
COc1ccc(Cn2c(O)c(/C=C3/C=CC=N3)c(=O)[nH]c2=O)cc1,16.4 µM (active),–
CCN(CC)CCOC(=O)c1cc2cc(COC)ccc2o1,–,2.59%
NCCc1ccc(S(=O)(=O)F)cc1,–,0.906%
COC(=O)C(c1ccccc1)N1CCCCCC1 (configuration not stated),–,-0.202%
c1ccc(C(CN2CCCCC2)c2ccccc2)cc1,–,-9.97%
CC1([N+](=O)[O-])COP(=O)(Nc2ccc(F)cc2)OC1 (configuration not stated),–,0.324%
Cc1ccc(C2CN(C)CC2C(=O)c2ccc(F)cc2)cc1 (configuration not stated),–,-12.1%
CC[N+](C)(CC)CCC[n+]1c(-c2ccccc2)c2cc(N)ccc2c2ccc(N)cc21,2.58 µM (active),–
COc1ccc(-c2nc(CS(=O)CC(=O)N3CCC4(CC3)OCCO4)c(C)o2)cc1 (configuration not stated),–,2.45%
C[C@@]1([C@@H](NP(=O)(c2ccccc2)c2ccccc2)c2ccccc2)C[C@H]1CCO,18.4 µM (active),–
COC1C(O)C(C)OC(OC2CCC3(C=O)C(CCC4C3CCC3(C)C(C5=CC(=O)OC5)CCC43O)C2)C1O (configuration not stated),0.206 µM (active),–
O=C(O)C1CSC(c2cccnc2)N1 (configuration not stated),–,-11.6%
Cc1ccc(-n2c(O)c(C=NCC3CCCO3)c(=O)[nH]c2=O)c(C)c1 (configuration not stated),–,-4.24%
O=c1[nH]c(=S)[nH]c(O)c1/C=C1\C=Nc2ccccc21,9.2 µM (active),–
COP(=O)(OC)C(NC(=O)c1ccc(C)cc1)C(Cl)(Cl)Cl (configuration not stated),–,4.88%
c1ccc2sc(N3CCNCC3)nc2c1,–,-0.512%
